Experimental data reported in PubChem BioAssay AID1159580 (chemical genetic matrix, 2015).
The campaign covered roughly 5,500 compounds. About 2,000 (36%) were called active. Roughly 18% stayed inconclusive and do not appear here. Cut-off read from the data, not from the text of the source: active = normalized growth mostly below about 0.91 (no sharp cut-off); inconclusive = no clear call, values can overlap the other calls; inactive = mostly above about 0.92. This is one part of the list.

Experiment: chemical genetic growth profiling, strain panel (AID 1159580);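 note: tested at 20 µM; growth read once vehicle control cultures reached saturation at 30 °C; 1 = growth at the plate median or of vehicle wells; lower values mean less growth of the strain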
Settings: growth OD

Measured: normalized growth

O=c1oc2cc(O)ccc2s1
inactive: S. cerevisiae deletion strains, locus YJR043C, strain POL32, active compounds read low 0.962 | S. cerevisiae deletion strains, locus YJR075W, strain HOC1, active compounds read low 0.958 | S. cerevisiae deletion strains, locus YKL009W, strain mrt4, active compounds read low 0.952 | S. cerevisiae deletion strains, locus YKL068W, active compounds read low 0.995 | S. cerevisiae deletion strains, locus YKL085W, strain MDH1 (second series), active compounds read low 0.975 | S. cerevisiae deletion strains, locus YKL085W, strain MDH1, active compounds read low 0.975 | S. cerevisiae deletion strains, locus YKL160W, strain elf1, active compounds read low 0.99 | S. cerevisiae deletion strains, locus YKL190W, strain CNB1, active compounds read low 1 | S. cerevisiae deletion strains, locus YKR026C, strain gcn3, active compounds read low 1.01 | S. cerevisiae deletion strains, locus YKR091W, strain srl3, active compounds read low 1.01 | S. cerevisiae deletion strains, locus YLL001W, strain dnm1, active compounds read low 0.974 | S. cerevisiae deletion strains, locus YLL026W, active compounds read low 0.99 | S. cerevisiae deletion strains, locus YLL041C, strain sdh2, active compounds read low 1.02 | S. cerevisiae deletion strains, locus YLR027C, strain aat2, active compounds read low 0.983 | S. cerevisiae deletion strains, locus YLR039C, strain RIC1, active compounds read low 0.909 | S. cerevisiae deletion strains, locus YLR058C, strain SHM2, active compounds read low 0.983 | S. cerevisiae deletion strains, locus YLR102C, strain apc9, active compounds read low 0.963 | S. cerevisiae deletion strains, locus YLR221C, strain rsa3, active compounds read low 0.971 | S. cerevisiae deletion strains, locus YLR258W, strain gsy2, active compounds read low 1 | S. cerevisiae deletion strains, locus YLR262C, strain YPT6 (second series), active compounds read low 0.965 | S. cerevisiae deletion strains, locus YLR262C, strain YPT6, active compounds read low 0.981 | S. cerevisiae deletion strains, locus YLR268W, strain sec22, active compounds read low 0.903 | S. cerevisiae deletion strains, locus YLR320W, strain mms22, active compounds read low 0.962 | S. cerevisiae deletion strains, locus YLR330W, strain CHS5, active compounds read low 0.982 | S. cerevisiae deletion strains, locus YLR342W, strain FKS1 (second series), active compounds read low 0.956 | S. cerevisiae deletion strains, locus YLR342W, strain FKS1, active compounds read low 1 | S. cerevisiae deletion strains, locus YLR357W, strain rsc2, active compounds read low 0.995 | S. cerevisiae deletion strains, locus YLR370C, strain arc18, active compounds read low 0.999 | S. cerevisiae deletion strains, locus YLR371W, strain rom2, active compounds read low 0.965 | S. cerevisiae deletion strains, locus YLR384C, strain iki3, active compounds read low 1.02 | S. cerevisiae deletion strains, locus YLR418C, strain cdc73, active compounds read low 0.929 | S. cerevisiae deletion strains, locus YML016C, strain PPZ1, active compounds read low 0.98 | S. cerevisiae deletion strains, locus YML120C, strain ndi1, active compounds read low 0.994 | S. cerevisiae deletion strains, locus YML124C, strain tub3, active compounds read low 0.962 | S. cerevisiae deletion strains, locus YMR058W, strain fet3, active compounds read low 0.967 | S. cerevisiae deletion strains, locus YMR078C, strain ctf18, active compounds read low 0.95 | S. cerevisiae deletion strains, locus YMR129W, active compounds read low 1 | S. cerevisiae deletion strains, locus YMR205C, strain PFK2, active compounds read low 0.969 | S. cerevisiae deletion strains, locus YMR223W, strain ubp8, active compounds read low 0.96 | S. cerevisiae deletion strains, locus YMR231W, strain pep5, active compounds read low 1.03 | S. cerevisiae deletion strains, locus YMR263W, strain SAP30, active compounds read low 0.956 | S. cerevisiae deletion strains, locus YMR307W, strain GAS1, active compounds read low 0.946 | S. cerevisiae deletion strains, locus YNL067W, strain RPL9B, active compounds read low 0.926 | S. cerevisiae deletion strains, locus YNL071W, strain lat1, active compounds read low 1.01 | S. cerevisiae deletion strains, locus YNL128W, strain TEP1, active compounds read low 0.962 | S. cerevisiae deletion strains, locus YNL153C, strain GIM3, active compounds read low 0.948 | S. cerevisiae deletion strains, locus YNL209W, strain ssb2, active compounds read low 1 | S. cerevisiae deletion strains, locus YNL233W, strain BNI4, active compounds read low 0.955 | S. cerevisiae deletion strains, locus YNL248C, strain rpa49, active compounds read low 1.04 | S. cerevisiae deletion strains, locus YNL250W, strain rad50, active compounds read low 0.941 | S. cerevisiae deletion strains, locus YNL271C, strain bni1, active compounds read low 0.939 | S. cerevisiae deletion strains, locus YNL298W, strain CLA4, active compounds read low 0.917 | S. cerevisiae deletion strains, locus YNL307C, strain MCK1, active compounds read low 0.959 | S. cerevisiae deletion strains, locus YNL322C, strain KRE1 (second series), active compounds read low 1.01 | S. cerevisiae deletion strains, locus YNL322C, strain KRE1, active compounds read low 0.99 | S. cerevisiae deletion strains, locus YNR049C, strain mso1, active compounds read low 0.999 | S. cerevisiae deletion strains, locus YNR052C, strain pop2, active compounds read low 0.966 | S. cerevisiae deletion strains, locus YOL006C, strain TOP1, active compounds read low 0.908 | S. cerevisiae deletion strains, locus YOL012C, strain htz1 1.09 | S. cerevisiae deletion strains, locus YOL147C, strain pex11, active compounds read low 0.964 | S. cerevisiae deletion strains, locus YOR001W, strain rrp6, active compounds read low 0.994 | S. cerevisiae deletion strains, locus YOR061W, strain CKA2, active compounds read low 0.984 | S. cerevisiae deletion strains, locus YOR069W, strain VPS5, active compounds read low 0.984 | S. cerevisiae deletion strains, locus YOR070C, strain gyp1, active compounds read low 1.01 | S. cerevisiae deletion strains, locus YOR080W, strain dia2, active compounds read low 1.02 | S. cerevisiae deletion strains, locus YOR083W, strain WHI5, active compounds read low 0.931 | S. cerevisiae deletion strains, locus YOR106W, strain vam3, active compounds read low 0.972 | S. cerevisiae deletion strains, locus YOR136W, strain idh2, active compounds read low 0.972 | S. cerevisiae deletion strains, locus YOR144C, strain elg1, active compounds read low 0.966 | S. cerevisiae deletion strains, locus YOR184W, strain ser1, active compounds read low 0.91 | S. cerevisiae deletion strains, locus YOR265W, strain rbl2, active compounds read low 0.994 | S. cerevisiae deletion strains, locus YOR270C, strain vph1, active compounds read low 0.943 | S. cerevisiae deletion strains, locus YOR290C, strain snf2, active compounds read low 0.992 | S. cerevisiae deletion strains, locus YOR316C, strain cot1, active compounds read low 0.968 | S. cerevisiae deletion strains, locus YPL051W, strain arl3, active compounds read low 0.999 | S. cerevisiae deletion strains, locus YPL055C, strain LGE1, active compounds read low 1 | S. cerevisiae deletion strains, locus YPL078C, strain atp4, active compounds read low 0.987 | S. cerevisiae deletion strains, locus YPL106C, strain sse1, active compounds read low 1.02 | S. cerevisiae deletion strains, locus YPL240C, strain hsp82, active compounds read low 1.02 | S. cerevisiae deletion strains, locus YPL241C, strain CIN2, active compounds read low 0.989 | S. cerevisiae deletion strains, locus YPR119W, strain clb2, active compounds read low 0.967 | S. cerevisiae deletion strains, locus YPR141C, strain kar3, active compounds read low 0.933 | S. cerevisiae deletion strains, locus YPR163C, strain tif3, active compounds read low 0.965 | S. cerevisiae deletion strains, locus YPR167C, strain met16, active compounds read low 0.965 | S. cerevisiae strains, strain wild type, active compounds read low 0.978
active: S. cerevisiae deletion strains, locus YKR001C, strain vps1, active compounds read low 0.894 | S. cerevisiae deletion strains, locus YML032C, strain rad52, active compounds read low 0.858 | S. cerevisiae deletion strains, locus YMR125W, strain sto1, active compounds read low 1.12 [resistant] | S. cerevisiae deletion strains, strain wtn01, active compounds read low 0.876
